This is one part of a sample in which hits are shown more often than they occur.
Tgondii IFNg = blocks Toxoplasma gondii growth in the presence of IFN-gamma | Toxoplasma gondii growth in IFN-gamma-treated host cells; hits give low values | actives 3.8% (n = 69,000) | activity change, negative = inhibition, % (test concentration not listed) | AID 1259416; in the data active means activity change below about -70%, passing the limit was not always enough;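 further: host cells are HeLa cells infected with Toxoplasma gondii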
Numbers without * were called inactive.

SMILES	Tgondii IFNg
COc1ccc(-c2nc(NCCN3CCC(C)CC3)c3ccccc3n2)cc1	-57.1
Cc1nc2ncccn2c1C(=O)N1CCCC2(C1)C(=O)Nc1ccccc12 (stereo not given)	-82.0*
O=C(Cc1cccnc1)c1cc2ccc(-c3cccc(Cl)c3)cn2c1-c1cocn1	88.5
O=C(CCc1c[nH]c2ccccc12)N1CCN(c2cc(-c3cccnc3)[nH]n2)CC1	104.0
CN(CCNC(=O)c1cccc2c1NCCC2)S(C)(=O)=O	11.0
Cc1ccc(Nc2nc(C(=O)Nc3cc(C)cc(C)c3)nc3ccccc23)cc1	-7.0
Cc1noc(C)c1C(=O)N1CCSCC1	0.6
Cc1cc(F)ccc1NC(=O)c1c(O)c2cccnc2n(-c2cccc(F)c2)c1=O	-91.0*
CCCNC(=O)c1nc(Nc2ccc(CC)cc2)c2ccccc2n1	-83.1*
COc1ccccc1-c1noc(-c2c(O)c3ccc(F)cc3n(C)c2=O)n1	43.5
Cc1cc(NC(=O)N2CCC3(CC2)Nc2ccccc2-n2cccc23)ccc1Br	-116.4*
CNC(=O)[C@H]1CO[C@@H]2CN(S(=O)(=O)c3cccc(F)c3)C[C@@H]12	6.3
CC[C@@]1(O)C(=O)OCc2c1cc1n(c2=O)Cc2c-1nc1cc(F)c(C)c3c1c2[C@@H](N)CC3	-86.2*
COCC#Cc1ccc2c(c1)O[C@@H](CN(C)C(=O)C1CCOCC1)[C@H](C)CN([C@@H](C)CO)S2(=O)=O	-12.0
COc1ccccc1-c1nc(Cn2nnc(-c3nc(-c4cccc(OC)c4OC)no3)c2C)c(C)o1	5.8
COCCNC(=O)C[C@@H]1COC[C@H]2CN(S(C)(=O)=O)C[C@H]12	-1.2
CCc1c(C)nc2cc(-c3cc(C)oc3C)nn2c1N1CCC(O)CC1	-33.7
Cc1csc(CN2CCOc3c(O)cc(-c4ccc(C)s4)cc3C2)n1	-6.5
Cc1ccc(-n2nnc3ccccc3c2=O)cc1C	-7.9
COc1ccccc1OCC(=O)O	25.4
CC(=O)O[C@H]1C[C@@H](O)C(C)(C)C2C[C@@H](OC(C)=O)[C@]3(C)C(CC[C@@]4(C)[C@H](c5ccoc5)OC(=O)C5OC543)[C@]21C (stereo not given in full)	17.9
Cc1cc(NC(=O)c2cc(C)oc2C)on1	22.7
CC1(C)CC[C@]2(C(=O)O)CC[C@]3(C)C(=CCC4[C@@]5(C)CC[C@@H](O)C(C)(C)C5CC[C@]43C)C2C1 (stereo not given in full)	-57.7
CC(=O)c1ccc(NC(=O)CSCc2cc(C)cc(C)c2)cc1	150.6
CCCN(CCC)S(=O)(=O)c1ccc(NC(=O)c2ccc3c(c2)OCO3)cc1	-64.8
SMILES	Tgondii IFNg
CN1CCN(C(=O)NCc2nc(-c3cccc(F)c3)c(-c3ccccn3)[nH]2)CC1	1.2
NC(=O)c1c(N)nnn1Cc1ccc(F)cc1	-49.2
CCO[C@H]1COC[C@@H]1NC(=O)Cc1c(C)[nH]c2ccccc12	4.6
Cc1cc(C)n(Cc2nc(-c3ccc(NC(=O)Cc4cccc(F)c4)cc3)oc2C)n1	-38.3
CCOc1ccc(S(=O)(=O)NCc2nc(-c3cccc(Cl)c3)oc2C)cc1	32.7
CCn1c(C2CCCN(Cc3ccc(-c4ccn[nH]4)s3)C2)nn(C)c1=O (stereo not given)	0.6
CC1CN(C(=O)c2nc3c(n2C(C)C)CCN(Cc2ccccc2)C3)CC(C)O1 (stereo not given)	-48.8
CC(C)Cc1cc(C(=O)N2CCOC(C(F)(F)F)C2)n(C)n1 (stereo not given)	-6.9
Cc1oc(-c2ccc(NC(=O)/C=C/c3ccccc3)cc2)nc1Cn1cccn1	-86.9*
COC(=O)C(Cc1ccc(OCCn2c(=O)sc3cc(C(=O)c4ccccc4)ccc32)cc1)C(=O)OC	-86.7*
Cc1cnccc1-c1cn(C)nc1-c1cccc(CNC(=O)Cc2cccnc2)c1	-19.3
COCCn1c2c([n+](Cc3cnccn3)c1C)C(=O)c1ccccc1C2=O	-83.3*
Cc1ccc(Nc2nc(C(=O)NC(C)C)nc3ccccc23)cc1	-78.8*
COc1ccc2c3c([nH]c2c1)[C@H](CO)N(C(C)=O)CC31CN(Cc2ccccc2Cl)C1	-8.7
CC1N(C)C(=O)COC12CCN(Cc1nccs1)CC2 (stereo not given)	45.5
Cc1ccc(CNC(=O)Cn2ncc3c(N4CCCC4)ncnc32)cc1	44.3
Cn1c(=O)n(C)c2cc3c(cc21)[nH]c(=O)c(=O)n3Cc1ccccc1	87.0
CCCN(CCC)C(=O)C(CCC(=O)O)NC(=O)c1ccccc1 (stereo not given)	19.8
N#CCN1CCCn2cnc(COCc3ccco3)c2C1	2.7
Cn1cccc1C(=O)N1CCC2(CCCN2CC2CC2)CC1	-4.2
CC(C)c1ccc2c(c1)C(N1CCN(CCO)CC1)Cc1ccc(F)cc1S2 (stereo not given)	-66.0
O=C(Nc1ccccc1Cl)c1c(O)c2cccnc2n(-c2cccc(F)c2)c1=O	-87.0*
O=C(C1CCCCC1)N1CC2(C1)[C@@H](c1ccccc1)[C@@H](CO)N2CCC(F)(F)F	-23.5
CC(C)N1CCC(CNC(=O)CCO)C1 (stereo not given)	11.2
COCCN1C(=O)CCc2cc(NS(=O)(=O)c3ccc(F)cc3F)ccc21	59.6
O=S(=O)(O)c1cc(I)c(O)c2ncccc12	9.9
O=C(NCC1(O)CCNC1)C1CCN(C(=O)c2ccccn2)CC1 (stereo not given)	2.3
Cc1noc(C)c1NC(=O)N(C)C[C@H]1Oc2ccc(NC(=O)CCCN(C)C)cc2C(=O)N([C@@H](C)CO)C[C@@H]1C	-9.7
